Results filed as inconclusive are left out. The source made the active and inactive calls. Unless noted, calls come from the whole dose curve; as a rule, active = well fitted curve in the direction sought with a large enough effect in the repeat runs; inconclusive = weak or mixed curves; inactive = no such curve, though single readings can be large; an effect the other way counts as inactive or inconclusive.
Key:
[1] = molecular target: Retinoic acid receptor RXR-alpha (Homo sapiens) (UniProt P19793); assay: qHTS assay to identify small molecule agonists of the RXR signaling pathway (AID 1159527; calls by dose curve; note: nearly all actives have a fitted effect of over 35% in size); settings: HEK293T RXRa-UAS-bla, beta-lactamase ratio, 16 h; series mostly up to 76.8 µM
Sequence of Retinoic acid receptor RXR-alpha (Homo sapiens) (P19793 whole entry, looked up): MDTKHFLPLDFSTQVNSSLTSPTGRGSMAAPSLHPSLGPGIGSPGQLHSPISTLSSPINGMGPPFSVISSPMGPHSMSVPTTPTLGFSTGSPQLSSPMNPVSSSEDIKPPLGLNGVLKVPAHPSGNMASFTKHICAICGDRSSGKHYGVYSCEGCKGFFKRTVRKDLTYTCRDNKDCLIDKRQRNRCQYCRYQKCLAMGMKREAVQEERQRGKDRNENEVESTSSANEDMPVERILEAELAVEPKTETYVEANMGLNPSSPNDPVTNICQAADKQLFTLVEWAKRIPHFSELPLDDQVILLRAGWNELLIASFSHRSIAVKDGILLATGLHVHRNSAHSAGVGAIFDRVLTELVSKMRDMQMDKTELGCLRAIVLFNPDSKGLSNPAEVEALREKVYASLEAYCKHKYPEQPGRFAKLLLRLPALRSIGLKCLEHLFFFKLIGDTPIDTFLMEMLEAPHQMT
Method in brief: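 Reporter activation is measured as beta-lactamase activity via FRET substrate cleavage (emission 460/530 nm) in HEK 293T cells expressing an RXR-alpha-driven bla construct, following 16 hr compound exposure at 37 C.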

[2] = qHTS assay to identify small molecule agonists of the RXR signaling pathway - cell viability counter screen (AID 1159529); settings: RXR-alpha-bla HEK293T viability, CellTiter-Glo, 16 h; series mostly up to 76.8 µM; note: nearly all actives have a fitted effect of over 50% in size
Method in brief: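 Tox21 10K compounds were tested for cytotoxicity against GeneBLAzer RXR-alpha HEK 293T cells grown in 2% charcoal-stripped FBS. Exposure lasted 16 hr at 37 C, 5% CO2; viability read by CellTiter-Glo luminescence.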

[3] = qHTS assay to identify small molecule antagonists of the retinoid acid receptor (RAR) signaling pathway - cell viability counter screen (AID 1159551); settings: C3RL4 cells viability, ATP luminescence (CellTiter-Glo), 6 h; series mostly up to 92.4 µM; note: nearly all actives have a fitted effect of over 35% in size
Method in brief: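 C3RL4 RARE-luciferase line; cpds + retinol 1 uM final, 6 h, 37 C/5% CO2; CellTiter-Glo ATP luminescence, 30 min RT.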

[4] = qHTS assay to identify small molecule antagonists of the retinoic acid receptor (RAR) signaling pathway (AID 1159552; note: nearly all actives have a fitted effect of over 50% in size); settings: C3RL4 RARE luciferase reporter, retinol-stimulated, 6 h; series mostly up to 92.4 µM
Method in brief: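 Overnight-plated C3RL4 reporter cells get compound, then retinol to 1 uM final; plates sit 6 hr at 37 C, 5% CO2. A luciferase reagent is added and light output recorded after 30 min at room temperature.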

[5] = qHTS assay to identify small molecule agonists of the retinoic acid receptor (RAR) signaling pathway (AID 1159553); settings: C3RL4 RARE luciferase reporter, agonist, 6 h; series mostly up to 73.3 µM
Method in brief: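 RARE-luc C3RL4 cells; overnight attachment 37 C/5% CO2; compound (DMSO) 6 hr; luciferase reagent, 30 min RT; luminescence read-out.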

Measured: Potency

NC(=O)C(Cl)(Cl)Cl
inactive: all assays above

C/C=C/C=O
inactive: all assays above

COC(N)=O
inactive: all assays above

C=C(C#N)CCC#N
inactive: all assays above

C=CCN1CC[C@]23c4c5ccc(O)c4O[C@H]2C(=O)CC[C@@]3(O)[C@H]1C5
inactive: all assays above

Cn1cc[n+](C)c1 (tested in a mixture with another compound)
inactive: all assays above

CNC(C)Cc1ccccc1OC (stereo not given)
inactive: all assays above

Clc1cccc(SC2CCNCC2)n1
inactive: all assays above

CC(C)O.CC(C)O.OCCN(CCO)CCO.OCCN(CCO)CCO.[Ti]
inactive: all assays above

N#Cc1ccc(Cl)cc1
inactive: all assays above

ClCc1cccc(Cl)c1
inactive: all assays above

CC1Sc2c(C(=O)O)c(=O)c3cc(F)c(N4CCNCC4)cc3n21 (stereo not given)
inactive: all assays above

COC(=O)c1cncn1C(C)c1ccccc1 (stereo not given)
inactive: all assays above

C=CC(=O)OC
inactive: all assays above
